Results on 22 molecules are retold here after PubChem BioAssay (Tox21).

A number with no mark means an inactive call. Results filed as inconclusive are left out. Activity calls are given as the source filed them. Calls follow the shape of the dose curve; as a rule, active = well fitted curve in the direction sought with a large enough effect in the repeat runs; inconclusive = weak or mixed curves; inactive = no such curve, though single readings can be large; an effect the other way counts as inactive or inconclusive.

Assay [1] in a line: A CellTox Green Cytotoxicity Assay to monitor cytotoxicity in HEK293 cells - 32 hour (AID 1224881). Also: nearly all actives have a fitted effect of over 40% in size. A digest of the protocol: (§1)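 HEK293 cells, 600/well, were preincubated 5 hours and then exposed to compounds at 37 C for up to 40 hours. A cell-impermeant cyanine dye staining dead-cell DNA was read by fluorescence at 0, 8, 16, 24, 32 and 40 h time points.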
Assay [2] in a line: A CellTox Green Cytotoxicity Assay to monitor cytotoxicity in HepG2 cells - 0 hour (AID 1224882). Also: nearly all actives have a fitted effect of over 35% in size. A digest of the protocol: (§2)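 HepG2 cells, 600/well, preincubated 5 h with CellTox Green dye, then exposed to Tox21 compounds in DMSO at 37 C for up to 40 h. Dead-cell DNA fluorescence read at the indicated time point.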
Assay [3] in a line: A CellTox Green Cytotoxicity Assay to monitor cytotoxicity in HepG2 cells - 32 hour (AID 1224883). Also: nearly all actives have a fitted effect of over 50% in size. A digest of the protocol:
as §2

Assay [4] is described as follows: A CellTox Green Cytotoxicity Assay to monitor cytotoxicity in HEK293 cells - 8 hour (AID 1224884). Also: nearly all actives have a fitted effect of over 35% in size. The method, boiled down: as §1
Assay [5] can be described thus: qHTS RealTime-Glo MT Cell Viability Assay in HepG2 cells - 16 hour (AID 1224885). Also: nearly all actives have a fitted effect of over 50% in size. A digest of the protocol: (§3)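 Luminescence read-out: viable HepG2 cells reduce a prosubstrate to a NanoLuc substrate, giving a signal proportional to live cell number. Reads taken at 0, 8, 16, 24, 32 and 40 h of compound exposure at 37 C.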
For orientation: qHTS replaces the single test concentration by a dilution series.

Assay [6] in a line: qHTS RealTime-Glo MT Cell Viability Assay in HEK293 cells - 24 hour (AID 1224886). Also: top concentration of the series differs between compounds; nearly all actives have a fitted effect of over 50% in size. The method, boiled down: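 Nonlytic real-time viability readout: viable cells convert prosubstrate to NanoLuc substrate, giving luminescence proportional to live cell number. HEK293, 600 cells/well, compound added after 5 h, continuous culture at 37 C.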
The nature of assay [7]: qHTS RealTime-Glo MT Cell Viability Assay in HEK293 cells - 8 hour (AID 1224887). Also: top concentration of the series differs between compounds; nearly all actives have a fitted effect of over 50% in size. A digest of the protocol: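 600 cells/well were plated with the nonlytic NanoLuc/prosubstrate reagent, pre-incubated 5 h, then given 23 nL of compound in DMSO. Incubation at 37 C for 40 h, with luminescence from viable-cell-reduced substrate read repeatedly from 0 h.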
A short description of assay [8]: A CellTox Green Cytotoxicity Assay to monitor cytotoxicity in HEK293 cells - 16 hour (AID 1224888). Also: nearly all actives have a fitted effect of over 35% in size. A digest of the protocol: as §1
Assay [9] is described as follows: qHTS RealTime-Glo MT Cell Viability Assay in HepG2 cells - 0 hour (AID 1224889). Also: nearly all actives have a fitted effect of over 50% in size. Also: potency is read from the fitted curve at half-maximal effect. The method, boiled down: as §3
Assay [10] is described as follows: A CellTox Green Cytotoxicity Assay to monitor cytotoxicity in HepG2 cells - 8 hour (AID 1224890). Also: nearly all actives have a fitted effect of over 45% in size. A digest of the protocol: as §2

`Nc1cccc(S(=O)(=O)c2cccc(N)c2)c1`: the Potency result in assay [1], in assay [2], in [3], in [4], in [5] and in assay [6] was “inactive” each time. For the same molecule, the Potency entry in [7], in [8], in [9] and in assay [10] was “inactive” throughout.
Turning to `CC(=O)OC[C@H]1O[C@@H](n2ncc(=O)[nH]c2=O)[C@H](OC(C)=O)[C@@H]1OC(C)=O`, the Potency result in assay [1], in assay [2], in [3], in assay [4], in assay [5] and in assay [6] was “inactive” each time. The Potency entry in assay [7], in assay [8], in [9] and in assay [10] was “inactive” in each case.
Take `OCCN1CCN(CCCN2c3ccccc3C=Cc3ccccc32)CC1`: the Potency entry in assay [1], in [2], in [3], in assay [4], in assay [5] and in assay [6] was “inactive” each time. The Potency result in assay [7], in assay [8], in [9] and in [10] was “inactive” in each case.
Consider `CCCCCC[C@@H](O)C/C=C\CCCCCCCC(=O)OC`, for which the Potency entry in [1], in assay [2], in assay [3], in assay [4], in assay [5] and in assay [6] was “inactive” throughout. Besides, the Potency result in assay [7], in assay [8], in assay [9] and in assay [10] was “inactive” throughout.
Consider `O=C1OC(CN2CCOCC2)CN1/N=C/c1ccc([N+](=O)[O-])o1` (stereo not given), for which the Potency result in assay [1], in assay [2], in [3], in [4], in assay [5] and in assay [6] was “inactive” in each case. Moreover, the Potency entry in [7], in [8], in assay [9] and in assay [10] was “inactive” throughout.
Take `CCCCCCCCCCCC(=O)OC[C@@H](O)[C@H]1OC[C@H](OCCO)[C@H]1OCCO`: the Potency result in assay [1], in assay [2], in [3], in assay [4], in assay [5] and in assay [6] was “inactive” in each case. The Potency entry in [7], in assay [8], in [9] and in [10] was “inactive” throughout.
Consider `Cc1cccc(C)c1NC(=O)CN(CC(=O)O)CC(=O)O`, for which the Potency entry in [1], in assay [2], in assay [3], in [4], in assay [5] and in [6] was “inactive” in each case. The Potency entry in assay [7], in assay [8], in [9] and in [10] was “inactive” in each case.
For the molecule `CCOC(=O)C(O)c1ccccc1` (stereo not given), the Potency result in [1], in assay [2], in assay [3], in assay [4], in assay [5] and in [6] was “inactive” throughout. Moreover, the Potency entry in assay [7], in [8], in assay [9] and in assay [10] was “inactive” each time.
`O=C(O)c1ccccc1Cl`: the Potency result in assay [1], in assay [2], in assay [3], in assay [4], in assay [5] and in [6] was “inactive” throughout. Further, the Potency entry in assay [7], in [8], in assay [9] and in [10] was “inactive” each time.
Regarding `Cc1ccc(N=Nc2c(O)c(C(=O)O)cc3ccccc23)c(S(=O)(=O)O)c1`, the Potency entry in assay [1], in assay [2], in assay [3], in [4], in assay [5] and in [6] was “inactive” each time. Also, the Potency entry in assay [7], in assay [8], in assay [9] and in assay [10] was “inactive” each time.
With `CN(C)CCN(Cc1ccc(Cl)cc1)c1ccccn1`, the Potency entry in [1], in assay [2], in assay [3], in [4], in assay [5] and in [6] was “inactive” each time. Moreover, the Potency entry in assay [7], in assay [8], in assay [9] and in assay [10] was “inactive” throughout.
With `O=C1C(O)=C(O)C(=O)C(O)=C1O`, the Potency entry in [1], in assay [2], in assay [3], in assay [4], in [5] and in [6] was “inactive” each time. Besides, the Potency entry in [7], in assay [8], in assay [9] and in assay [10] was “inactive” throughout.
On to `OC[C@H]1O[C@@H](OCCc2ccc(O)cc2)[C@H](O)[C@@H](O)[C@@H]1O`, for which the Potency result in assay [1], in assay [2], in [3], in assay [4], in assay [5] and in assay [6] was “inactive” in each case. In addition, the Potency entry in [7], in [8], in assay [9] and in assay [10] was “inactive” each time.
For `CCCCCCCC/C=C\CCCCCCCC(=O)OCC`, the Potency entry in [1], in [2], in assay [3], in [4], in assay [5] and in [6] was “inactive” in each case. In addition, the Potency result in assay [7], in [8], in assay [9] and in assay [10] was “inactive” each time.
Turning to `COC(C)OC`, the Potency entry in [1], in [2], in assay [3], in assay [4], in [5] and in assay [6] was “inactive” throughout. Moreover, the Potency entry in assay [7], in assay [8], in assay [9] and in [10] was “inactive” in each case.
For the molecule `CC(=O)[O][Al]`, the Potency result in assay [1], in assay [2], in assay [3], in assay [4], in assay [5] and in assay [6] was “inactive” in each case. Also, the Potency result in [7], in assay [8], in assay [9] and in assay [10] was “inactive” throughout.
On to `C=CC(=O)OCCOc1ccccc1`, for which the Potency entry in assay [1], in assay [2], in [3], in assay [4], in [5] and in assay [6] was “inactive” throughout. The Potency result in assay [7], in assay [8], in assay [9] and in assay [10] was “inactive” throughout.
Consider `CCc1cc(C2=C(C(=O)O)N(c3ccccc3C(F)(F)F)S(=O)(=O)c3ccccc32)cc2c1OCO2`, for which the Potency entry in [1], in [2], in assay [3], in assay [4], in assay [5] and in assay [6] was “inactive” throughout. Also, the Potency result in assay [7], in assay [8] and in assay [10] was “inactive” throughout. For the same molecule, the Potency in assay [9] is 24.3 µM (active).
Consider `CCCCc1ncc(/C=C(\Cc2cccs2)C(=O)O)n1Cc1ccc(C(=O)O)cc1`, for which the Potency result in assay [1], in [2], in assay [3], in assay [4], in assay [5] and in [6] was “inactive” in each case. Further, the Potency result in assay [7], in assay [8], in assay [9] and in [10] was “inactive” each time.
In the case of `Cc1ccc(C(C)OC(=O)C2(C)CCC(C(=O)O)C2(C)C)cc1` (stereo not given), the Potency entry in assay [1], in assay [2], in assay [3], in [4], in assay [5] and in assay [6] was “inactive” each time. Moreover, the Potency entry in [7], in [8], in [9] and in assay [10] was “inactive” each time.
In the case of `C/C=C(/C(=C/C)c1ccc(OC(C)=O)cc1)c1ccc(OC(C)=O)cc1`, the Potency result in [1], in [2], in assay [3], in [4], in [5] and in assay [6] was “inactive” each time. Further, the Potency result in [7], in assay [8], in assay [9] and in [10] was “inactive” each time.
Turning to `CCCCCCCC#N`, the Potency entry in assay [1], in assay [2], in assay [3], in assay [4], in assay [5] and in [6] was “inactive” each time. Also, the Potency result in assay [7], in [8], in assay [9] and in assay [10] was “inactive” throughout.
